# According to the supplement of paper PMC4954754:
# ± gives the uncertainty stated by the source.
# System: HEK293T-Rex XBP1-RLuc
# Assay: XBP1-RLuc splicing reporter activation, triplicate, relative to 500 nM thapsigargin (% of thapsigargin); higher = stronger IRE1/XBP1s reporter activation
# Conditions: 6.8 µM; 18 h; screen: confirmation
# Description: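 HEK293T-Rex cells stably expressing the ERSE-firefly luciferase (BiP promoter, ATF6-preferring) or XBP1-splicing Renilla luciferase (IRE1/XBP1s) reporter, 1536-well plates, compound at 6.8 µM for 18 hr at 37 °C; luminescence read […] and expressed as % activation = 100*(compound - median DMSO)/(median 500 nM thapsigargin - median DMSO). Primary screen was single-pass; confirmation screen in triplicate (mean ± SD).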
row,Compound,XBP1-RLuc splicing reporter activation
1,Nc1ccc2nc(-c3cc(Cl)c(N)c(Cl)c3)[nH]c2c1,13.2 ± 1.2
2,O=C(/C=C/c1ccccc1)Nc1ccc(Cl)cn1,1.96 ± 0.26
3,Nc1ccc(-c2nc3cc(N)c(Cl)cc3[nH]2)cc1,16 ± 1
4,Cn1cccc1/C=C1/SC(=Nc2ccccc2)NC1=O,5.98 ± 0.28
5,COCCNC(=O)c1cc(-c2cccs2)on1,6.38 ± 1.2
6,O=c1[nH]c(COc2ccccc2)nc2sc3c(c12)CCCC3,4.82 ± 0.69
7,Cc1ccc(O)c(NC(=O)CSc2n[nH]c(C)c2[N+](=O)[O-])c1,16.6 ± 2.4
8,COc1ccc(/C=C(\C#N)c2nc3ccccc3n2C)cc1,-0.499 ± 0.016
9,CN(C)c1ccc(C(=NO)c2ccc(N(C)C)cc2)cc1,6.61 ± 1.1
10,OCCNc1nc(Nc2ccc(Cl)cc2)nc2ccccc12,32.6 ± 2.5
11,CC(=O)N1CCc2c([nH]c3ccccc23)C12CCN(CCCOc1ccccc1)CC2,65.9 ± 4
12,N#C/C(=C(/O)c1cc(-c2ccccc2)nc2ccccc12)c1nc2ccccc2[nH]1,9.52 ± 1.4
13,C=CCNC(=O)c1cc(-c2ccccc2)on1,5.5 ± 0.76
14,O=C(N/N=C/c1ccc(Cl)cc1Cl)c1ccc(O)c(O)c1,10.6 ± 0.64
15,COc1ccc(-c2cc(C(=O)Nc3cc(C)ccc3O)on2)cc1OC,10.9 ± 1.2
16,CCN1C(=O)/C(=C\c2ccc(O)cc2O)SC1=S,13.6 ± 1.7
17,COc1cccc(/C=N/NC(=O)c2ccc(NC(=O)c3ccc(C)cc3)cc2)c1O,86.3 ± 12
18,CCN(CC)c1ccc2cc(-c3nc4ccccc4n3C)c(=O)oc2c1,9.31 ± 0.79
19,Oc1ccc(-c2csc3nc(-c4ccccc4)nn23)c(O)c1,15.3 ± 1.7
20,COc1ccc(/C=C/c2ccc3cccc(OC(C)=O)c3n2)cc1OC(C)=O,6.25 ± 0.81

row,Compound,XBP1-RLuc splicing reporter activation
1,O=C(N/N=C/c1cccc(O)c1O)c1ccccc1I,11.2 ± 0.69
2,COc1cccc(C2=NOC(C(=O)Nc3cc(C)ccc3O)C2)c1 (stereo not given),14.1 ± 0.22
3,CCc1nc2sc(C(=O)c3ccccc3)c(N)c2cc1C,2.72 ± 1.5
4,O=C(c1ccccc1)c1c(O)ccc2c(C(=O)c3ccccc3)c(O)ccc12,15.8 ± 2.8
5,Cc1ccc(O)c(-c2cc(-c3cccs3)[nH]n2)c1,7.79 ± 0.86
6,COc1ccccc1/C=C/C(=O)Nc1ccc(Cl)cn1,-1.93 ± 1.5
7,Cc1ccc(O)c(-c2cc(-c3ccc(F)cc3)n[nH]2)c1,3.17 ± 2.6
8,O=C(NC1CCCC1)c1cc(-c2cccs2)on1,4.95 ± 0.3
9,CN(C)/C=N/C1=C(C#N)C(c2ccc3c(c2)OCO3)c2ccc3ccccc3c2O1 (stereo not given),1.3 ± 3.6
10,O=C(/C=C/c1ccco1)Nc1ccc(Br)cc1Cl,-0.469 ± 0.9
11,CCOc1cc(C2C(C(=O)OC3CCCCC3)=C(C)NC3=C2C(=O)CC(c2ccc(OC)cc2)C3)cc(Br)c1O (stereo not given),18.5 ± 2.8
12,C=CCn1c(N2CCC(C(=O)NCCc3ccc(O)c(O)c3)CC2)nc2ccccc21,33.9 ± 2
13,CC(C)NC(=O)c1cc(-c2ccc(O)cc2)on1,18.5 ± 1.6
14,O=c1[nH]c(/C=C2\C=Nc3ccccc32)c(O)n1-c1ccc(Cl)cc1,43.1 ± 3.6
15,O=c1[nH]c(/C=C2\C=Nc3ccccc32)c(O)n1-c1cccc(Cl)c1,47.9 ± 7.7
16,CCc1cc2c(=O)c(-c3ccc4c(c3)OCCO4)coc2cc1OC,12.2 ± 0.77
17,COc1ccc(NC(=O)/C(Cl)=C\c2ccccc2)cc1,-0.467 ± 2.4
18,COc1cccc(/C=N/NC(=O)c2n[nH]c3c2CCCC3)c1,2.73 ± 0.56
19,N#Cc1c(NC(=O)c2ccc3ncsc3c2)sc2c1CCC2,1.45 ± 1.6
20,CCOc1cccc(C(=O)Nc2ccc(-c3nc4ccc(C(=O)c5ccccc5)cc4[nH]3)cc2)c1,94 ± 5
